Reference: PubChem BioAssay
The source made the active and inactive calls.

Columns and labels:
[1] = binders of probe aFSTL3 on microarray, primary screen, stem cell growth factor project, biochemical, small-molecule microarray, fluorescence 635/667 (AID 1064); details: higher = more signal;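 further: measures binding of the biotinylated anti-FSTL3 antibody to printed compounds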
[2] = binders from COS7 lysate, DM2A8 probe, primary screen, torsin A project, cell lysate, small-molecule microarray, fluorescence 635/667 (AID 1065); details: higher = more signal, COS7 lysate expressing mutant human TOR1A
[3] = binders of probe aFGF2 on microarray, primary screen, stem cell growth factor project, biochemical, small-molecule microarray, fluorescence 635/667 (AID 1067); details: higher = more signal;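 further: measures binding of biotinylated aFGF2 protein to printed compounds on slides; z-score merges feature fluorescence and signal-to-noise across triplicate slides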
[4] = binders of probe aFGF10 on microarray, primary screen, stem cell growth factor project, biochemical, small-molecule microarray, fluorescence 635/667 (AID 1071); details: higher = more signal;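 further: score merges 667 nm spot intensity and signal to noise from triplicate slides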
[5] = biological target: Neurogenic locus notch homolog protein 2 (Homo sapiens) (UniProt Q04721); test: Notch2 binders on small-molecule microarrays, primary screen, biochemical, small-molecule microarray, 635 nm fluorescence, stem cell growth factors (AID 1073); details: Notch2 binding, higher = more signal
[6] = biological target: Pro-neuregulin-1, membrane-bound isoform (Homo sapiens) (UniProt Q02297); test: NRG1 binders on small-molecule microarrays, primary screen, psychiatric disease protein project, biochemical, small-molecule microarray, fluorescence 635/667 (AID 1075); details: NRG1 binding, 635 nm fluorescence, higher = more signal;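 further: score combines 667 nm spot fluorescence with signal to noise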
[7] = test system: Neuregulin-1 EGF-like domain; test: binders of neuregulin-1 EGF-like domain, primary screen, biochemical, small-molecule microarray, 635 nm fluorescence (AID 1081); details: small-molecule microarray binding, higher = more signal;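 further: binding of the protein to compounds printed on small-molecule microarray slides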
[8] = FRG1 promoter luciferase signal modulators, primary screen, FRG1 inhibition for FSHD, cell-based, C2C12 myotubes, firefly/Renilla luciferase, luminescence (AID 1084); details: higher = more signal, called active from +8 up or from −8 down
[9] = binders of probe aFST on microarray, primary screen, stem cell growth factor project, biochemical, small-molecule microarray, fluorescence 635/667 (AID 1086); details: higher = more signal;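 further: score merges 667 nm fluorescence with signal-to-noise of each printed compound spot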
[10] = binders of probe aHhip on microarray, primary screen, stem cell growth factor project, biochemical, small-molecule microarray, fluorescence 635/667 (AID 1087); details: higher = more signal;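 further: score merges spot fluorescence at 667nm with spot signal to noise ratio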
[11] = test system: PRMT1 (protein arginine N-methyltransferase 1); test: PRMT1 binders on small-molecule microarrays, primary screen, biochemical, small-molecule microarray, 635 nm fluorescence (AID 1088); details: small-molecule microarray binding, higher = more signal;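 further: binding of Prmt1 protein to compounds spotted on small-molecule microarray slides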
[12] = yeast growth modulation, basal conditions, primary screen, YJM789 clinical isolate, OD600, 24 h (AID 1089);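 further: growth of clinical yeast isolate S. cerevisiae YJM 789 seeded 1000 cells per well; test concentration not given here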; details: S. cerevisiae YJM789 growth, higher = more signal, called active from +8 up or from −8 down
[13] = fission yeast growth modulation, primary screen, strain 972, OD600, 24 h, no modulator (AID 1090);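 further: basal condition with compound alone and no growth modifier present; test concentration not given here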; details: S. pombe 972 growth, higher = more signal, called active from +8 up or from −8 down
[14] = S. cerevisiae growth modulation with rapamycin, primary screen, strain BY4716, OD600, 96 h (AID 1091); details: higher = more signal, called active from +8 up or from −8 down; further: test concentration not given here
[15] = biological target: Torsin-1A-interacting protein 2 (Homo sapiens) (UniProt Q8NFQ8); test: LULL1 binders on small-molecule microarray, primary screen, cell lysate, human LULL1 lysate, 635/667 nm fluorescence (AID 1092); details: hLULL1 lysate binding, 635 nm fluorescence, higher = more signal;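 further: probe is lysate of COS7 cells overexpressing human LULL1; score merges per-feature 667 nm fluorescence with signal-to-noise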
[16] = E. coli growth modulation, two-sided OD650, primary screen, E. coli filamentation project, strain DRC41, 24 h (AID 1093); details: OD650, 24 h, higher = more signal, called active from +8 up or from −8 down;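 further: MC1000 strain lacking acrAB efflux and sulA so SOS filamentation is blocked; test concentration not given here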
[17] = small-molecule microarray binders of probe aLefty2, primary screen, biochemical, biotinylated probe, 635/667 nm fluorescence (AID 1094); details: higher = more signal;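 further: score merges spot fluorescence near 667 nm with spot signal-to-noise ratio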
[18] = test system: Noggin (protein binding on small-molecule microarray); test: Noggin binders on small-molecule microarray, primary screen, biochemical, 635/667 nm fluorescence (AID 1095); details: 635 nm fluorescence, higher = more signal;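 further: score merges 667 nm feature fluorescence with signal to noise over triplicate slides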
[19] = biological target: Neurogenic locus notch homolog protein 3 (Homo sapiens) (UniProt Q9UM47); test: NOTCH3 binders on small-molecule microarray, primary screen, biochemical, 635/667 nm fluorescence (AID 1096); details: NOTCH3 binding, 635 nm fluorescence, higher = more signal
[20] = small-molecule microarray binders of probe aEGFR, primary screen, biochemical, biotinylated probe, 635/667 nm fluorescence (AID 1097); details: higher = more signal;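 further: probe is a biotinylated anti-EGFR antibody binding compounds printed on slides; score combines fluorescence near 667 nm and signal to noise of each spot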

Torsin-1A-interacting protein 2 (Homo sapiens), sequence (Q8NFQ8 whole entry, looked up): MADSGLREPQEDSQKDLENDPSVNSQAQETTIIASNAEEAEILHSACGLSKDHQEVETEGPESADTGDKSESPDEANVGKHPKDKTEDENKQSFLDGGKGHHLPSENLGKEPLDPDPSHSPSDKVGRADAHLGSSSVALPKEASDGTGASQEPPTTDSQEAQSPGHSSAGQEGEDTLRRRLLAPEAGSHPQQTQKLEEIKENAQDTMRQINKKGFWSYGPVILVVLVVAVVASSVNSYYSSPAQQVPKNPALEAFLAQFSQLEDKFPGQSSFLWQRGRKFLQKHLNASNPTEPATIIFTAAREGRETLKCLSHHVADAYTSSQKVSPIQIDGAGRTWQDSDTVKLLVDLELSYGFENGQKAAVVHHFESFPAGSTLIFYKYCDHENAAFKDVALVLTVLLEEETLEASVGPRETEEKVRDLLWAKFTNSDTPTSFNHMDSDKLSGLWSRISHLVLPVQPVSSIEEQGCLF
Neurogenic locus notch homolog protein 3 (Homo sapiens), sequence (Q9UM47 whole entry, looked up): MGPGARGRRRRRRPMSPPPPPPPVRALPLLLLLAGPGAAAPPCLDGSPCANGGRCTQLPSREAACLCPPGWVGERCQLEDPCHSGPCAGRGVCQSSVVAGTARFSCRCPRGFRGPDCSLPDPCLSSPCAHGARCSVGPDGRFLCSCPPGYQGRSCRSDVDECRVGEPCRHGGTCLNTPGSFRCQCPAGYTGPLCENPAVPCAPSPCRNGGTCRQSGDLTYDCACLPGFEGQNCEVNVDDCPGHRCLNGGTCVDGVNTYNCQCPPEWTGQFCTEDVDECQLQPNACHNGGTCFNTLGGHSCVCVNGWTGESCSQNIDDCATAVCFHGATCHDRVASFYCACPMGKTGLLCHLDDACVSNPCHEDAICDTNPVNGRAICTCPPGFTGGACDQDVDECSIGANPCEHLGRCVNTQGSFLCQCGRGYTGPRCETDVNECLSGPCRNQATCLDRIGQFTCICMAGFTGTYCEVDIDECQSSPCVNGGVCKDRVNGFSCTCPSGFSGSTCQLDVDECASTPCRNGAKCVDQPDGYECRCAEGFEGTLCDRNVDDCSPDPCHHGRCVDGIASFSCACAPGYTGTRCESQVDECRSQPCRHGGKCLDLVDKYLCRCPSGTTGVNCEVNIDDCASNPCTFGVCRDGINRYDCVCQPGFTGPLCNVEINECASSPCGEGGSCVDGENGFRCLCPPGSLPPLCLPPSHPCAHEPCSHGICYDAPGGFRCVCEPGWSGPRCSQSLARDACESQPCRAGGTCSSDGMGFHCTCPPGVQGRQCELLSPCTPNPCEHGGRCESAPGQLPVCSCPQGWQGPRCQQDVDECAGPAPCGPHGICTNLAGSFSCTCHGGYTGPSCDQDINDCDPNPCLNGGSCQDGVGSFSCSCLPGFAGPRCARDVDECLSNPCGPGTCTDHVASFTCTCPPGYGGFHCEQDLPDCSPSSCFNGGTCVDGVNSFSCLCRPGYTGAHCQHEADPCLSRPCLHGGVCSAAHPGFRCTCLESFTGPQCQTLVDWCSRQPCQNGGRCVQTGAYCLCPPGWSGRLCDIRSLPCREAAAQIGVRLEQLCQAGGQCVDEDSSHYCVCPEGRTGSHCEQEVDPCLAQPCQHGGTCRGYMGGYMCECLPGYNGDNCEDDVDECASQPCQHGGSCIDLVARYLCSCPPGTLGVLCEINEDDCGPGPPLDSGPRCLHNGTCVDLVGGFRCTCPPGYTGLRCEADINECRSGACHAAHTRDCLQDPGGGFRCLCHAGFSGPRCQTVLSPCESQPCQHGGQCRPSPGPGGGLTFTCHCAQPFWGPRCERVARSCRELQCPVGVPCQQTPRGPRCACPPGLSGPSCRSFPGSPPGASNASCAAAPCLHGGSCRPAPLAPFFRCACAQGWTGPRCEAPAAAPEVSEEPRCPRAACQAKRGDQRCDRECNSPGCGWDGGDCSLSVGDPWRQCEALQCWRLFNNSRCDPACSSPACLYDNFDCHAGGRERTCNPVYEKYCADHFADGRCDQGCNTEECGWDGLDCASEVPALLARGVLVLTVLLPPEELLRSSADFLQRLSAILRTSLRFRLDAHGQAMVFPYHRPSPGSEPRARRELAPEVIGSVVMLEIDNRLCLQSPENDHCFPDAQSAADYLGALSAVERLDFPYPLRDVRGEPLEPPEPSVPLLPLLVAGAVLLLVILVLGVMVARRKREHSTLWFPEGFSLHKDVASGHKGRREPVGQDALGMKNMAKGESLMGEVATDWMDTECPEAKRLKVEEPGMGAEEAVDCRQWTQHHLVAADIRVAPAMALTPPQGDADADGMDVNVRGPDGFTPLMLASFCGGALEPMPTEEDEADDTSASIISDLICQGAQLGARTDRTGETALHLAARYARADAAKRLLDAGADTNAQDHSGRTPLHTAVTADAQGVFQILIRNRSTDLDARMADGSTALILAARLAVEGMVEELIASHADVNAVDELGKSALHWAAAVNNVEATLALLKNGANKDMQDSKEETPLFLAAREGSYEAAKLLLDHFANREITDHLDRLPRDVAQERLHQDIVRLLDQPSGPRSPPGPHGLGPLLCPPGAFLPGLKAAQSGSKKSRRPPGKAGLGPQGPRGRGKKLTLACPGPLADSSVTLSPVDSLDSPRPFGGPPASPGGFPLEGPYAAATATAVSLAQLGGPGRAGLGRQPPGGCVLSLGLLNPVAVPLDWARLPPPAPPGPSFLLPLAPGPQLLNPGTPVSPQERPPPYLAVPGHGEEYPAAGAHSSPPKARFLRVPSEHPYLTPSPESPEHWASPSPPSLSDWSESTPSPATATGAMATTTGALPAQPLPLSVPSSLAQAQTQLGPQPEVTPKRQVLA
Pro-neuregulin-1, membrane-bound isoform (Homo sapiens), sequence (Q02297 whole entry, looked up, the tested form may be a part, canonical isoform): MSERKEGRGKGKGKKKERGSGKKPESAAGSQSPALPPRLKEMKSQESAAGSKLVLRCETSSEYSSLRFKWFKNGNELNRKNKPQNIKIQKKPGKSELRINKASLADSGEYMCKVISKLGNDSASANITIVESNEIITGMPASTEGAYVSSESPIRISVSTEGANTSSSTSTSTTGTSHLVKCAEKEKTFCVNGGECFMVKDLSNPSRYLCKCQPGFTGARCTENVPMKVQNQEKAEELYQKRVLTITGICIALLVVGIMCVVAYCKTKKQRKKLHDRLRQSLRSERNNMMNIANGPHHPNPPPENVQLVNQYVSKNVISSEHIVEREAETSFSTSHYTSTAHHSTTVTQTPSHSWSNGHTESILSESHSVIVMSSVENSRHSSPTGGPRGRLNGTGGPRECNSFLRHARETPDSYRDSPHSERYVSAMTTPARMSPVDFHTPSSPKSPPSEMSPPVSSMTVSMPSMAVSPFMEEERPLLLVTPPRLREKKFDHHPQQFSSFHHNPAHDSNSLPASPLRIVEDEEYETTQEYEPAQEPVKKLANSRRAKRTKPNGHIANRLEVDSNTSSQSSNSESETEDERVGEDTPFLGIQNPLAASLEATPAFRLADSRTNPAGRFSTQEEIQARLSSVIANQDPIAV

| Compound | composite z-score [1] | composite z-score [2] | composite z-score [3] | composite z-score [4] | composite z-score [5] | composite z-score [6] | composite z-score [7] | z-score [8] | composite z-score [9] | composite z-score [10] | composite z-score [11] | z-score [12] | z-score [13] | z-score [14] | composite z-score [15] | z-score [16] | composite z-score [17] | composite z-score [18] | composite z-score [19] | composite z-score [20] |
| --- | --- | --- | --- | --- | --- | --- | --- | --- | --- | --- | --- | --- | --- | --- | --- | --- | --- | --- | --- | --- |
| CC1(C)OCC(C(O)C2=CCCCC2=O)CO1 (stereo not given) | -0.495 | 0.547 | -0.0607 | 0.54 | 0.214 | 0.366 | 0.979 | 0.119 (inactive) | 0.753 | 0.065 | 1.56 | 0.209 (inactive) | -0.0255 (inactive) | 0.856 (inactive) | 0.231 | -0.449 (inactive) | -0.0478 | 0.986 | 1.06 | 0.0688 |
| CC(C)=NOCc1ccc(-c2cc(-c3ccccc3)no2)cc1 | -0.474 | -0.191 | -0.0788 | 0.241 | 0.29 | -0.225 | 0.123 | -0.172 (inactive) | 0.0003 | -0.0296 | -1.06 | 0.237 (inactive) | 0.256 (inactive) | 0.213 (inactive) | 0.108 | 0.383 (inactive) | -0.252 | 0.429 | 0.152 | -0.163 |
| CC(C)C[C@@H]1NC(=O)[C@H]2C[C@@H](C(=O)NCCCCCCN(C)C)[C@@H](c3cccc(OCCO)c3)N2C1=O | 0.293 | 1.55 | -0.0173 | 0.789 | 0.873 | 0.528 | 0.781 | 3.77 (inactive) | 0.256 | -0.156 | 1.53 | -1.16 (inactive) | 0.184 (inactive) | -0.46 (inactive) | 2.12 | -0.0145 (inactive) | 0.173 | 1.19 | 1.04 | 0.0948 |
| O=C1CCCC=C1C(O)CCOCc1ccccc1 (stereo not given) | -0.149 | 0.858 | -0.0753 | 0.0674 | -0.175 | -0.573 | 0.28 | 1.58 (inactive) | -0.0364 | -0.236 | -0.195 | -0.385 (inactive) | -0.82 (inactive) | -1.15 (inactive) | -1.08 | -0.546 (inactive) | -0.224 | 0.355 | -0.834 | -0.0828 |
| COC(=O)C1=C(C)N(Cc2ccccc2)[C@]23O[C@](C(=O)OC)(C(=O)N2[C@@H]1c1ccccc1)[C@H]1CCOC(=O)[C@H]13 | -0.602 | 0.601 | -0.0956 | 0.649 | 0.783 | -0.146 | 0.815 | -0.203 (inactive) | 0.0592 | -0.0645 | 0.33 | 0.828 (inactive) | 0.494 (inactive) | 1.71 (inactive) | 0.257 | 0.308 (inactive) | -0.0638 | 0.648 | 1.07 | -0.0152 |
| CN1C(=O)C2C=CC(C(O)c3ccc(Br)cc3)N(N(c3ccccc3)c3ccccc3)C2C1=O (stereo not given) | 0.519 | -0.225 | 0.301 | 0.125 | 1.09 | 0.181 | 0.985 | 0.162 (inactive) | 0.576 | -0.0618 | 0.289 | 0.351 (inactive) | 1.27 (inactive) | 2.27 (inactive) | 1.94 | -1.24 (inactive) | 0.238 | -0.482 | 0.585 | 0.146 |
